DT40 TDP1 CPT – growth inhibition of DT40 Tdp1-/-;hTDP1 cells with camptothecin (screen for TDP1 inhibitors) | chicken DT40 Tdp1-/-;hTDP1 cells + 20 nM CPT, ATP luminescence, 48 h | Potency, µM (highest dose often 46.2 µM), inactives show at the top dose activity change, negative = growth inhibition, actives largely listed as inhibitors | actives 12% (n = 420,000) | AID 686979; also: potency is read from the fitted curve at half-maximal effect; % is scaled to controls: 0 for no effect and ±100 for the full control effect; nearly all actives have a fitted effect of over 55% in size
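Chicken DT40 Tdp1-/- cells stably complemented with human TDP1 were seeded at 400 cells/well in medium containing 20 nM camptothecin, exposed to pin-transferred compounds, and grown at 37 °C for at least 48 hr. Viability was read as ATP luminescence.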
DT40 TDP1 no CPT – qHTS for Inhibitors of human tyrosyl-DNA phosphodiesterase 1 (TDP1): qHTS in cells in absence of CPT; DT40 Tdp1-/- hTDP1 cells, no CPT, ATP luminescence, 48 h; actives 15% (n = 420,000); Potency, µM (series often up to 46.2 µM), for inactives: at the highest dose activity change, negative = growth inhibition, actives largely listed as inhibitors; also: potency is read from the fitted curve at half-maximal effect; % is scaled to controls: 0 for no effect and ±100 for the full control effect; nearly all actives have a fitted effect of over 55% in size
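Stably hTDP1-transfected Tdp1-null chicken DT40 cells were treated with library compounds minus camptothecin and grown for at least 48 hr at 37 °C, after which cellular ATP was quantified by luminescence.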
D3 ag – D3 dopamine receptor (human) agonism; D3R DiscoveRx beta-arrestin cells, luminescence, 90 min; actives 0.58% (n = 410,000); max activation, %; in the data active = max activation above about 30%; also: 0% is about no effect
Target sequence (P35462 whole entry, looked up): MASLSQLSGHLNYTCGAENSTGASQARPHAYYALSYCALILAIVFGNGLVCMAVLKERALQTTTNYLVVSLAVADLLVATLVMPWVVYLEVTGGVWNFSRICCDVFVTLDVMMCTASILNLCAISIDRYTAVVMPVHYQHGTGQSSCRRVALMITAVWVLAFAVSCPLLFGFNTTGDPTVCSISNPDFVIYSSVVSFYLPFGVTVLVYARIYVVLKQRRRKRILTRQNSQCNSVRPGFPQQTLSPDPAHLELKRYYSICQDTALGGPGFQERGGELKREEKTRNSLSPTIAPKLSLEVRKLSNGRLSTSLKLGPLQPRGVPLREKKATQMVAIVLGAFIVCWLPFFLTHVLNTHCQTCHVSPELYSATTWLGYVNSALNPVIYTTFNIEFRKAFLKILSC
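Agonist-mode cell screen: cells plated at 1500/well and incubated overnight at 37 °C, then exposed to library compounds for 90 min at 37 °C. Detection reagent was added for 30–60 min at room temperature, and luminescence was read.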
D3 antag – blocks the human D3 dopamine receptor; P35462; D3R cells, DiscoveRx beta-arrestin luminescence, antagonist mode; hits give low values; max response, negative = inhibition, %; actives 2.5% (n = 360,000); in the data active = max response below about -50%; inconclusive = no clear call, values can overlap the other calls; also: % is scaled to controls: 0 for no effect and ±100 for the full control effect
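Cells plated overnight at 1500 cells/well, then exposed to library compounds with dopamine controls for 90 minutes at 37 degrees C. DiscoveRx reagent added for 30–60 minutes at room temperature; luminescence read, quantitative HTS format.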
IL1B secr inh – inhibitors of inflammasome signaling (IL-1 beta secretion); THP-1 LPS/ATP IL-1B secretion, AlphaLISA, 16 h; hits give low values; activity change, % at 57.5 µM; actives 4.7% (n = 360,000); AID 743279; in the data active = activity change below about -50%; inconclusive = mostly about -30% to -49%; also: % is scaled to controls: 0 for no effect and ±100 for the full control effect
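THP-1 cells pretreated 1 hr with compounds (up to 57.5 uM final), then stimulated with LPS (250 ng/mL final) plus ATP (1.25 mM final); secreted IL-1B measured by AlphaLISA after 16 hr, decreased signal indicating inhibition.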
ClpP mod – qHTS Assay for Activators of ClpP. ATP-dependent Clp protease proteolytic subunit (Bacillus subtilis (strain 168)), P80244. purified B. subtilis ClpP, FRET peptide cleavage, 20 min. Potency, µM (highest dose often 57.5 µM), for the others: at the top dose activity change, negative = active. actives 1.9% (n = 340,000); active = well fitted falling curve with a large enough effect; inconclusive = small, poorly fitted or top-dose-only effect; inactive = no such curve, though single readings can be large or run the other way; also: potency is read from the fitted curve at half-maximal effect; the source files actives as falling curves though it sought activators and does not explain the sign; nearly all actives have a fitted effect of over 65% in size
Target sequence (P80244 whole entry, looked up): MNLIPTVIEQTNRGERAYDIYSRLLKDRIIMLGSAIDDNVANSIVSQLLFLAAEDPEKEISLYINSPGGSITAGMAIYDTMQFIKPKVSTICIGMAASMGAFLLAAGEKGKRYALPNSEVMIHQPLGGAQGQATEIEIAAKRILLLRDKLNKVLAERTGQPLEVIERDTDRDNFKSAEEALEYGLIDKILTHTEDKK
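Buffer: 100 mM Tris/HCl pH8, 100 mM KCl, 0.05% low protease BSA, 2.5% glycerol, 0.01% Tween-20. ClpP 10 microg/mL final; 20 min RT; delta FRET normalized to ADEP and DMSO controls.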
* = called active by the depositor; ? = inconclusive; · = no result shown; ! = not confirmed by another sample. Only some compounds are listed: those with a hit (about 21% of all), similar ones and a draw of the others. Unless noted, calls follow the shape of the dose curve; as a rule, active = well fitted inhibition curve with a large enough effect; inconclusive = small, poorly fitted or top-dose-only effect; inactive = flat fitted curve, though single readings scatter.

SMILES	DT40 TDP1 CPT	DT40 TDP1 no CPT	D3 ag	D3 antag	IL1B secr inh	ClpP mod
CC(=O)OCCCNc1cc(Sc2ccc(C)cc2)c2nonc2c1[N+](=O)[O-]	2.9µM*	3.3µM*	-35	-73*	-51*	2%
COc1ccc(C)cc1NC(=O)N1CCC(CN2CCC(C)CC2)CC1	1%	1%	-13	·	·	-1%
CC(=O)C1=CCC(c2cccc3ccccc23)N(S(=O)(=O)c2ccc(C)cc2)C1 (stereo unspecified)	?	18µM*	-2	11	-16	-2%
Cn1c2ccccc2c(=O)c2ccc(C#CC3(N)CCCCC3)cc21	-96%	13µM*	-37	24	-86*	4%
C=CC[C@@H](CC(=O)N[C@@H](CO)Cc1ccccc1)C(=O)N[C@H](COC(=O)[C@@H](CC=C)CC(=O)OC(C)(C)C)Cc1ccccc1	13µM*	21µM*	-21	-4	9	2%
CC(CCc1ccccc1)NC(=O)CSc1n[nH]c(-c2ccc(F)cc2)n1 (stereo unspecified)	?	23µM*	-10	·	·	2%
CC(C)c1ccc(N2C(=O)CC(Sc3ncn[nH]3)C2=O)cc1 (stereo unspecified)	4.6µM*	4.6µM*	0	?	-23	1%
Brc1ccc(CNCc2cccs2)cc1	-6%	-22%	-20	-1	-10	1%
Cc1ccc(-c2cc(C(F)F)n3ncc(C(=O)N4CCc5ccccc54)c3n2)cc1	1.8µM*	1.8µM*	-7	-16	44	-5%
CC(O)c1nc2ccccc2n1CC(=O)Nc1ccc(F)cc1Cl (stereo unspecified)	7%	-12%	-6	-23	0	1%
COc1ccccc1C(=O)NC(CCSC)C(=O)NNC(=O)C(C)Oc1ccccc1F (stereo unspecified)	-1%	?	1	4	-1	0%
O=C(NC1CCCCC1)c1ccc(Cn2c(SCc3ccc(F)cc3)nc3cccnc32)cc1	-9%	-10%	-14	·	·	-18%
CCOCCCNC(=O)c1cc2cc3cc(OC)ccc3nc2o1	16µM*	-29%	-3	-10	-2	3%
CN(C)S(=O)(=O)c1ccc(Cl)c(C(=O)Nc2ccccc2[N+](=O)[O-])c1	0%	-27%	-7	-25	0	-2%
CCC(CC)C(=O)Nc1cccc(C(=O)Nc2nnc(C)s2)c1	11%	?	3	4	7	·
N#Cc1ccncc1S(=O)c1ccc(Cl)cc1 (stereo unspecified)	3%	8%	-1	12	-18	0%
Cc1ccc(-c2nnc(N3CCC(C)CC3)c3ccccc23)cc1	13µM*	8.2µM*	-2	4	-14	0%
NS(=O)(=O)c1ccc(NC(=O)CSC2CCCCC2)cc1	16µM*	29µM*	-2	-11	8	1%
COc1ccc(-c2csc(C(C)(O)c3ccccc3)n2)cc1OC (stereo unspecified)	?	?	5	8	-15	0%
Nc1nc2ccccc2cc1C(=O)NCc1ccc(-c2ccccc2)cc1	1µM*	0.16µM*	6	-27	10	?
COC[C@@H]1CCCN1c1ccc2c(c1)O[C@H](COCc1ccccc1)CN([C@@H](C)c1ccccc1)S2(=O)=O	2.6µM*	3.7µM*	-7	-24	20	?
CC(C)NC(=O)CN1C(=O)COc2ccc(S(=O)(=O)N3CCCCCC3)cc21	-1%	1%	5	·	·	-2%
O=[N+]([O-])c1cccc(N(CC(O)CN2CCCCC2)S(=O)(=O)c2ccccc2)c1 (stereo unspecified)	0%	-7%	-7	-3	?	·
Cc1ccc(NC(=O)CN(C)C(=O)Cc2ccc(Cl)c(Cl)c2)cc1	29µM*	?	-24	-14	-9	·
Cc1ccc(C(=O)C2=C(O)C(=O)N(CC3CCCO3)C2c2ccccc2F)o1 (stereo unspecified)	0%	?	-2	-1	9	·
SMILES	DT40 TDP1 CPT	DT40 TDP1 no CPT	D3 ag	D3 antag	IL1B secr inh	ClpP mod
CN1c2ccsc2C(O)=C(C(=O)Nc2ccccc2)S1(=O)=O	?	?	0	?	13	0%
Cc1cc(N2CCOCC2)nc2ccc(NC(=O)C3CCCCC3)cc12	13µM*	10µM*	·	·	·	5%
O=C1c2cccc(OCc3ccc(F)cc3)c2CCN1Cc1ccc(F)cc1	?	12µM*	6	6	-68*	-2%
O=c1cc(-c2ccc(O)cc2)oc2cc(O)cc(O)c12	?	5.2µM*!	18	0	-89*	-2%
CCn1c(C)nc2cc(C(=O)N/N=C(\C)c3ccc(OC)cc3O)ccc21	9.2µM*	10µM*	3	6	123	·
COc1cc(C(=O)NCCCN2CCCC2=O)cc(Br)c1OCc1ccccc1	?	18µM*	-7	-16	6	-2%
C=C(C)Cn1c(=O)c2c(nc3n2CCCN3Cc2ccccc2)n(C)c1=O	-17%	-18%	-1	-7	10	0%
CN1CCN(c2ccc(CNS(=O)(=O)c3ccccc3)cc2)CC1	7%	-29%	-25	-20	·	·
COc1ccc(Cn2c(=O)[nH]c3cc(C(=O)N4CCN(Cc5ccccc5)CC4)ccc3c2=O)cc1	16µM*	18µM*	-1	21	-8	-14%
CCOc1ccc(-c2nnc3n2N=C(c2ccc(OC)cc2)CS3)cc1	-25%	?	0	-19	21	-2%
CN(Cc1ccc(Cl)cc1Cl)C(=O)CCNC(=O)c1ccco1	-10%	-22%	-1	2	11	0%
CC(C)c1nc2ccc(C(=O)NCCCN3CCN(c4ccccc4F)CC3)cc2o1	?	?	8	·	·	-1%
COC(=O)C1=CN(c2ccc(N3CCOCC3)cc2)C(N)=C(C#N)C1c1ccccc1 (stereo unspecified)	?	18µM*	6	-16	-3	-5%
CCOCCCNc1nc2ccccc2[nH]1	-16%	-29%	6	15	8	1%
CCOc1ccc(S(=O)(=O)N2CCN(C(=O)c3cc4c(s3)CCCC4)CC2)cc1	16µM*	?	-2	5	-3	?
Clc1cccc(-c2ccc3nccn3c2)c1Cl	?	?	-16	0	17	-7%
CCc1ccc(-c2[nH]nc3nc(-c4ccc(OC)cc4)cc(C(=O)NCCc4ccc(OC)c(OC)c4)c23)cc1	?	-30%	13	·	·	4%

Assay outcomes: PubChem, National Center for Advancing Translational Sciences (NCATS)
